Source: PubChem BioAssay (NCATS)
Inconclusive results are not listed. Active and inactive are the calls of the source. Calls come from the whole dose curve; as a rule, active = well fitted cell-killing curve with a large enough effect; inconclusive = small, poorly fitted or top-dose-only effect, or effect the other way; inactive = no such curve, though single readings can be large or run the other way.

assay: Quantitative High-Throughput drug screen in 47 multiple myeloma cell lines against the NCATS MIPE library collection: OCIMY5_PLB cell viability assay (AID 1918988); details: OCI-MY5 myeloma viability, ATP luminescence, 48 h; series mostly up to 45.8 µM; note: nearly all actives have a fitted effect of over 65% in size
Summary of the method: (§1)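 Readout: median RLU from CellTiter-Glo after 5 min at room temperature. Preceding step was 48 h drug treatment of 500 cells/well at 37 °C, 5% CO2, with DMSO-only and media-only control wells.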
Potency is the fitted concentration of half-maximal effect.

SMILES	Potency
CC(O)C1C(=O)N2C(C(=O)O)=C(SC3CNC(C(=O)N(C)C)C3)C(C)C12 (centres undefined)	inactive
CCCCN1CCC(CNC(=O)c2c3n(c4ccccc24)CCCO3)CC1	3.32 µM (active)
CCCCCCCCCC(=O)N[C@@H](Cc1c[nH]c2ccccc12)C(=O)N[C@H](CC(N)=O)C(=O)N[C@@H](CC(=O)O)C(=O)N[C@@H]1C(=O)NCC(=O)N[C@@H](CCCN)C(=O)N[C@@H](CC(=O)O)C(=O)N[C@H](C)C(=O)N[C@@H](CC(=O)O)C(=O)NCC(=O)N[C@H](CO)C(=O)N[C@@H]([C@@H](C)CC(=O)O)C(=O)N[C@@H](CC(=O)c2ccccc2N)C(=O)O[C@@H]1C	inactive
CC1(C)O[C@@H]2C[C@@H]3[C@H]4C[C@@H](F)C5=CC(=O)C=C[C@]5(C)[C@@]4(F)[C@@H](O)C[C@]3(C)[C@]2(C(=O)CO)O1	0.0166 µM (active)
C[C@]12CC[C@H](O)CC1=CCC1C2CC[C@]2(C)C(n3cnc4ccccc43)=CCC12 (some centres undefined)	18.7 µM (active)
COc1ccc(CC2SC(=O)NC2=O)cc1C(=O)NCc1ccc(C(F)(F)F)cc1 (centres undefined)	inactive
Cc1ccc(CN2CCNCC2)cc1NC(=O)CNc1ccc(F)c(F)c1	18.7 µM (active)
NC(=O)c1c(OCc2c(F)cc(Br)cc2F)nsc1NC(=O)NCCCCN1CCCC1	23.5 µM (active)
CCN(CC)CCCCNc1ncc2cc(-c3cc(OC)cc(OC)c3)c(NC(=O)NC(C)(C)C)nc2n1	16.6 µM (active)
CNC(=O)CN1CCC(Oc2cc3c(Nc4cccc(Cl)c4F)ncnc3cc2OC)CC1	0.0118 µM (active)
Nc1ccn([C@@H]2O[C@H](CO)[C@H](O)C2(F)F)c(=O)n1	5.9 µM (active)
CC(=O)OCCN1C(=O)c2c(C)nc3ccc(S(=O)(=O)N4CCOCC4)cc3c2C1=O	inactive
NCC(=O)Nc1ccc(-n2nc(C(F)(F)F)cc2-c2ccc3c(ccc4ccccc43)c2)cc1	29.6 µM (active)
Cc1c(Cn2c(C)nc3c(C(=O)O)cc(N4CCOCC4)cc32)cccc1C(F)(F)F	8.33 µM (active)
Cc1cc(Nc2cc(CN3CCOCC3)c3nc(C)c(Cc4ccc(Cl)cc4F)n3n2)n[nH]1	3.32 µM (active)
Cc1c(NC(=O)OC[C@@H]2COCCN2)cn2ncnc(Nc3ccc4c(cnn4Cc4cccc(F)c4)c3)c12	0.0166 µM (active)
Cc1cnc(-c2cnc(NCCNc3ccc(C#N)cn3)nc2-c2ccc(Cl)cc2Cl)[nH]1	20.9 µM (active)

assay: Quantitative High-Throughput drug screen in 47 multiple myeloma cell lines against the NCATS MIPE library collection: OPM1_PLB cell viability assay (AID 1918989); details: CellTiter-Glo, 48 h; series mostly up to 45.8 µM; note: nearly all actives have a fitted effect of over 40% in size
Summary of the method: as §1

SMILES	Potency
COc1ccc(-n2nc(C(N)=O)c3c2C(=O)N(c2ccc(N4CCCCC4=O)cc2)CC3)cc1	inactive
CC(O)C1C(=O)N2C(C(=O)O)=C(SC3CNC(C(=O)N(C)C)C3)C(C)C12 (centres undefined)	inactive
CNc1nccc(-c2cccnc2Oc2cc(C(=O)Nc3cccc(C(F)(F)F)c3)ccc2C)n1	13.2 µM (active)
COc1cccc(-c2ccc(NC(=O)C3=C(C(=O)O)CCC3)c(F)c2)c1	6.62 µM (active)
CCCCN1CCC(CNC(=O)c2c3n(c4ccccc24)CCCO3)CC1	23.5 µM (active)
COC(=O)C[C@](O)(CCCC(C)(C)O)C(=O)O[C@@H]1C(OC)=C[C@]23CCCN2CCc2cc4c(cc2[C@H]13)OCO4	inactive
CCNC(=O)Nc1ccc2ncc(Nc3ccc(C)cc3)nc2n1	7.43 µM (active)
CC1(C)O[C@@H]2C[C@@H]3[C@H]4C[C@@H](F)C5=CC(=O)C=C[C@]5(C)[C@@]4(F)[C@@H](O)C[C@]3(C)[C@]2(C(=O)CO)O1	0.0187 µM (active)
CS(=O)(=O)c1ccc(-c2cnc(N)c(C(=O)Nc3ccccc3)n2)cc1	10.5 µM (active)
C[C@]12CC[C@H](O)CC1=CCC1C2CC[C@]2(C)C(n3cnc4ccccc43)=CCC12 (some centres undefined)	inactive
COc1ccc(CC2SC(=O)NC2=O)cc1C(=O)NCc1ccc(C(F)(F)F)cc1 (centres undefined)	6.62 µM (active)
Nc1cccc(-c2cc3c(Oc4cccc(O)c4)ncnc3[nH]2)c1	20.9 µM (active)
NC(=O)c1c(OCc2c(F)cc(Br)cc2F)nsc1NC(=O)NCCCCN1CCCC1	13.2 µM (active)
CCN(CC)CCCCNc1ncc2cc(-c3cc(OC)cc(OC)c3)c(NC(=O)NC(C)(C)C)nc2n1	14.8 µM (active)
CNC(=O)CN1CCC(Oc2cc3c(Nc4cccc(Cl)c4F)ncnc3cc2OC)CC1	0.0332 µM (active)
CC(=O)OCCN1C(=O)c2c(C)nc3ccc(S(=O)(=O)N4CCOCC4)cc3c2C1=O	inactive
COc1cccc(Nc2c(C(N)=O)cnc3c(C)cc(S(=O)(=O)c4cccc(C(=O)N(C)C)c4)cc23)c1	inactive
NCC(=O)Nc1ccc(-n2nc(C(F)(F)F)cc2-c2ccc3c(ccc4ccccc43)c2)cc1	18.7 µM (active)
Cc1c(Cn2c(C)nc3c(C(=O)O)cc(N4CCOCC4)cc32)cccc1C(F)(F)F	18.7 µM (active)
Clc1cccc(-n2nnnc2NCc2ccccc2Oc2ccccn2)c1Cl	inactive
Cc1cc(Nc2cc(CN3CCOCC3)c3nc(C)c(Cc4ccc(Cl)cc4F)n3n2)n[nH]1	16.6 µM (active)
Cc1c(NC(=O)OC[C@@H]2COCCN2)cn2ncnc(Nc3ccc4c(cnn4Cc4cccc(F)c4)c3)c12	4.18 µM (active)
CC1COC2(CCN(c3nc(=O)c4cc(C(F)(F)F)cc([N+](=O)[O-])c4s3)CC2)O1 (centres undefined)	inactive
Cc1cn2cc(C(=O)N(C)CCO)cc(N[C@@H]3CCOc4cccc(C)c43)c2n1	inactive
COc1c(N2C[C@@H]3CCCN[C@H]3C2)c(F)cc2c(=O)c(C(=O)O)cn(C3CC3)c12	inactive
NC(=O)c1cccc2cn(-c3ccc([C@@H]4CCCNC4)cc3)nc12	inactive
CC(C)(O)CCc1ccc(OCc2cc(-c3cccc(OC(F)F)c3)c3ncccc3c2)cc1	inactive
